Consider 15 targets from the supplement of paper PMC6411743.

Compound in this experiment: Nc1ncnc2c1ncn2[C@@H]1O[C@H](COP(=O)(O)OP(=O)(O)OP(=O)(O)O)[C@@H](O)[C@H]1O [adenosine triphosphate]
The experiment in a line: NP40-soluble protein abundance relative to vehicle (solubility fold change) (ratio); higher = more soluble protein in presence of ATP. The method, boiled down:
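Jurkat crude lysate (Dounce-homogenised) was treated with eight concentrations from 0.1 to 10 mM for 10 min at room temperature, then 3 min at 37 °C. It was solubilised with 0.8% NP40 and benzonase (60 min, 4 °C) and ultracentrifuged, and the supernatant was TMT-labelled for LC-MS/MS. Intensities were vsn-normalised, and the value is the fold change against the NP40-processed vehicle per replicate, from three independent experiments.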

± gives the standard deviation of the averaged measurements. Of roughly 6,500 targets only a part is listed; those with the largest changes were picked by preference.

Sequence of UniProt Q9ULI0 (Q9ULI0 whole entry): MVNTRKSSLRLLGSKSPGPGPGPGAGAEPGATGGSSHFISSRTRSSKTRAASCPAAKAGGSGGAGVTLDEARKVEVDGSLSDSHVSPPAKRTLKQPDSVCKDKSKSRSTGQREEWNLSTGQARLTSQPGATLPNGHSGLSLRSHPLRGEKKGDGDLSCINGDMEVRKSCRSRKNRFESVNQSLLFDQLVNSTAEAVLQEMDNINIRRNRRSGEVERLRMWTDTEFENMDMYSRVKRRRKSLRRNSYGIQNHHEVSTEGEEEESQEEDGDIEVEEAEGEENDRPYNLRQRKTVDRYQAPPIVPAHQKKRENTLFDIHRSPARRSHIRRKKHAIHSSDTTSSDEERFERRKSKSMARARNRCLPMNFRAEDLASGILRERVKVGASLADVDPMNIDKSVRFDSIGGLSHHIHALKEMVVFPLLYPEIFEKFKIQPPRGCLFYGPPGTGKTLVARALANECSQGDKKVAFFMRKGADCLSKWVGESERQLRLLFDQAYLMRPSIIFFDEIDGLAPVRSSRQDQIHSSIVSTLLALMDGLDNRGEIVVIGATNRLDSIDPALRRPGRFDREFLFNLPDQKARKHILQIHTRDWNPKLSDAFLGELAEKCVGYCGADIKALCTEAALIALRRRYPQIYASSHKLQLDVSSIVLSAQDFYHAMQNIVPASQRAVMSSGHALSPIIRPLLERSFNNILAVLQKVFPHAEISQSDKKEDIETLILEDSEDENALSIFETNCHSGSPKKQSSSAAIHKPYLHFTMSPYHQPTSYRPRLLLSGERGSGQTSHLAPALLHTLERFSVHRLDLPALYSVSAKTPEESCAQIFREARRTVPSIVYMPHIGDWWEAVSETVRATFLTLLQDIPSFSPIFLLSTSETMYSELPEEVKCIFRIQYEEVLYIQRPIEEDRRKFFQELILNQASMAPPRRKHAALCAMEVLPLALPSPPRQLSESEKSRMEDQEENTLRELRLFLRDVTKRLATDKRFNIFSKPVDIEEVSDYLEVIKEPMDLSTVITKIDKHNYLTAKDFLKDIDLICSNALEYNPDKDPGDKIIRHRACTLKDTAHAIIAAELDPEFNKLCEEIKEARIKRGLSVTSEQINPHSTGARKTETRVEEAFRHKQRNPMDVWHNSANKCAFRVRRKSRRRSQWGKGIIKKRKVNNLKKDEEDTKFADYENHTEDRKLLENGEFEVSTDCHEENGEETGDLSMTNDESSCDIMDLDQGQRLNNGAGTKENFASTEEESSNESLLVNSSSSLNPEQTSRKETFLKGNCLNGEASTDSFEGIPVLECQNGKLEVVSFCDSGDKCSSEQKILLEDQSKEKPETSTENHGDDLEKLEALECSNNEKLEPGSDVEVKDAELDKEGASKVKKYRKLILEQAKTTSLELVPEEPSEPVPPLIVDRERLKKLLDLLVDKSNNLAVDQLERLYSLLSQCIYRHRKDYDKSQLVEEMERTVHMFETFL
Sequence of UniProt Q9Y2G5 (Q9Y2G5 whole entry): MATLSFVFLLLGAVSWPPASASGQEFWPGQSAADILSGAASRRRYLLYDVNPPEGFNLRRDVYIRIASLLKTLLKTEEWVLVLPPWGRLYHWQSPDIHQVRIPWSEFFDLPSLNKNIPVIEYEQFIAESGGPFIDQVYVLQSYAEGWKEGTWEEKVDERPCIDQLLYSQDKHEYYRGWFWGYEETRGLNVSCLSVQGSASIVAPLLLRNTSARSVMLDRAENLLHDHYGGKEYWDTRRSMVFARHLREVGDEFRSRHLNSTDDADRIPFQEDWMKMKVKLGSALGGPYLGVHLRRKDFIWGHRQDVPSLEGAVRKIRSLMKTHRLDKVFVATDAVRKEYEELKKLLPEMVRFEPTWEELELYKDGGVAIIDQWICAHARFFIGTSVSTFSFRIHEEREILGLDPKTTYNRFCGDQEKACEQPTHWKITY
Sequence of UniProt Q9UKU7 (Q9UKU7 whole entry): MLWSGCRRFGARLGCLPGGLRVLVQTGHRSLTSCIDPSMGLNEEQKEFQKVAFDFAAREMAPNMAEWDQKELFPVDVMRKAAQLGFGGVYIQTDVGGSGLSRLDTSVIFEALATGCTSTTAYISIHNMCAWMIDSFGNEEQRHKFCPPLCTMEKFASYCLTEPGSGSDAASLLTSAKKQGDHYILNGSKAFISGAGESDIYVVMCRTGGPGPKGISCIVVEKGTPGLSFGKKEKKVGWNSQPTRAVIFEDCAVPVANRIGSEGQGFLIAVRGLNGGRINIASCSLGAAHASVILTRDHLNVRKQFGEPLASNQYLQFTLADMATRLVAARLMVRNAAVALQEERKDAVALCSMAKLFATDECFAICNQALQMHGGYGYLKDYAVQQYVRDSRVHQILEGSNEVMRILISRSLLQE
Sequence of UniProt Q9Y2H0 (Q9Y2H0 whole entry): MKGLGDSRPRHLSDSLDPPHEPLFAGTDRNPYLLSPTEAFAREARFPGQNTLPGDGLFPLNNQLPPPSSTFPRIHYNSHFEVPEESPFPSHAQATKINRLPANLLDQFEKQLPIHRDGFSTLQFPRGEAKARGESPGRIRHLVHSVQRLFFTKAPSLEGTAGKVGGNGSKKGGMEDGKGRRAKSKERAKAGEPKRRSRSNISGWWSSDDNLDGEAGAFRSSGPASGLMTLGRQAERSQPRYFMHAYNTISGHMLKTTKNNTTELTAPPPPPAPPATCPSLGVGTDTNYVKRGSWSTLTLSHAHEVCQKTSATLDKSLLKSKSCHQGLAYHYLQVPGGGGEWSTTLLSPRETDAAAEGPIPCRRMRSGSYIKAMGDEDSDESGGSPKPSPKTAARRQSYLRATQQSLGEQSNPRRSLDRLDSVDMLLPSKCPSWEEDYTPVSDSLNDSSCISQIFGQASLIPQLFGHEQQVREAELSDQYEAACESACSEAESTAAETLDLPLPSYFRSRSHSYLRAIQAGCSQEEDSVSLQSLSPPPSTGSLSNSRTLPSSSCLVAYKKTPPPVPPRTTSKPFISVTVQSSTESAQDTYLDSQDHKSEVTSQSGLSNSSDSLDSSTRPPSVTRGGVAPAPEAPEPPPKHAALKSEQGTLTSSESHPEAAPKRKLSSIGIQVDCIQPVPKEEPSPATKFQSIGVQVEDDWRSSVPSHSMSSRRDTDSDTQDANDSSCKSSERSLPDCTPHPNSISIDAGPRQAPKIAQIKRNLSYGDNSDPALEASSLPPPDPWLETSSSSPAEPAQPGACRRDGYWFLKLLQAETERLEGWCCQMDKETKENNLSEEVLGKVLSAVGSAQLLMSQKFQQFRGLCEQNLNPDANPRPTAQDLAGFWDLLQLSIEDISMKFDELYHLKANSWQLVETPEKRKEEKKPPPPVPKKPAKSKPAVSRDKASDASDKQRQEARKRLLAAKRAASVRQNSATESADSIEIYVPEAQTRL
Sequence of UniProt Q9Y3Q3 (Q9Y3Q3 whole entry): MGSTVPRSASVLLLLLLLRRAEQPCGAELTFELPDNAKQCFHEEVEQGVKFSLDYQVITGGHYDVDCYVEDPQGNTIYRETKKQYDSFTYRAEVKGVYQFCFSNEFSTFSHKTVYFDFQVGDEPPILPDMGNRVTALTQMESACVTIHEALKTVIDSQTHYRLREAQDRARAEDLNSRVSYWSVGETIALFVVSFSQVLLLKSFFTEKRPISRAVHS
Sequence of UniProt Q9UK59 (Q9UK59 whole entry): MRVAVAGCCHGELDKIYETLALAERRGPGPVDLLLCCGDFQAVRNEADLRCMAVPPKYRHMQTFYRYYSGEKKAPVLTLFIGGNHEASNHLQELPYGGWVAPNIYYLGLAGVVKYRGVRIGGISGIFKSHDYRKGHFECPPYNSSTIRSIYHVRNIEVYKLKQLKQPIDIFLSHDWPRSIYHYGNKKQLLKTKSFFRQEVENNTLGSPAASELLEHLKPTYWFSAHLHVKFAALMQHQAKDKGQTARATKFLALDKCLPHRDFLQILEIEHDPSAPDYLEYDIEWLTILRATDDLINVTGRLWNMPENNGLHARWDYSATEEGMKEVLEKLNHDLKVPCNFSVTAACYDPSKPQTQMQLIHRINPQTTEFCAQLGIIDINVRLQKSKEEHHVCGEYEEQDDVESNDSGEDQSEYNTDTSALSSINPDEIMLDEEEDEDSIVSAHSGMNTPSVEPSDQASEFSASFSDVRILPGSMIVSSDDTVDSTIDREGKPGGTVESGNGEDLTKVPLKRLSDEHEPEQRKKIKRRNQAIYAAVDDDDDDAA
Sequence of UniProt Q9UIV1 (Q9UIV1 whole entry): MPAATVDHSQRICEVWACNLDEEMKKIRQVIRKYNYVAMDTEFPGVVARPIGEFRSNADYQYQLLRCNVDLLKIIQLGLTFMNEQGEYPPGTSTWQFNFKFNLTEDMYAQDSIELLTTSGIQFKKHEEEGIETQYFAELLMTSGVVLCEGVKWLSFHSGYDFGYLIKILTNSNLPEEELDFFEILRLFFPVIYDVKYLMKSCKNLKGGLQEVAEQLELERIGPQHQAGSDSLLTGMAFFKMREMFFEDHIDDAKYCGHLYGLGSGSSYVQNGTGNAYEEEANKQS
Sequence of UniProt Q9UL15 (Q9UL15 whole entry): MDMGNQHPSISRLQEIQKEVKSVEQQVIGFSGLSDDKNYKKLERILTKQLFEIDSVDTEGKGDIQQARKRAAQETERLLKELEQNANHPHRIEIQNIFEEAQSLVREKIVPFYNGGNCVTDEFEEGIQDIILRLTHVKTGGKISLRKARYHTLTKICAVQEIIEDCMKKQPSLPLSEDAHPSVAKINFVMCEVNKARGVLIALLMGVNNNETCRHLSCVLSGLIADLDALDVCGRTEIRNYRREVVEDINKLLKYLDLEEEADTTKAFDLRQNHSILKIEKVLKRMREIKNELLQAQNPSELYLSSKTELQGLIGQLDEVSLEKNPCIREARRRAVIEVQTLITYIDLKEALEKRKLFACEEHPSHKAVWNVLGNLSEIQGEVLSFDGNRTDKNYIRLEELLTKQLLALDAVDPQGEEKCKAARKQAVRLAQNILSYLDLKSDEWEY

Take POFUT2 (UniProt Q9Y2G5): the NP40-soluble protein abundance turned out to be 1 ± 0.037 (concentration: 1mM); 1.04 ± 0.019 (concentration: 2mM); 1.01 ± 0.012 (concentration: 4mM); 1.02 ± 0.04 (concentration: 6mM); 0.955 ± 0.029 (concentration: 8mM); 0.975 ± 0.017 (concentration: 10mM).
On to UniProt Q9UKI8|Q9UKI8-5, for which the NP40-soluble protein abundance came out at 0.986 ± 0.039 (concentration: 1mM); 0.998 ± 0.025 (concentration: 2mM); 1 ± 0.059 (concentration: 4mM); 0.993 ± 0.041 (concentration: 6mM); 0.953 ± 0.021 (concentration: 8mM); 0.977 ± 0.054 (concentration: 10mM).
For TEX264 (UniProt Q9Y6I9), the NP40-soluble protein abundance reads like this: (concentration: 1mM) 0.918 ± 0.028; (concentration: 2mM) 0.919 ± 0.024; (concentration: 4mM) 0.91 ± 0.041; (concentration: 6mM) 0.916 ± 0.061; (concentration: 8mM) 0.867 ± 0.058; (concentration: 10mM) 0.886 ± 0.029.
As to UniProt Q9UNF0|Q9UNF0-2, the NP40-soluble protein abundance by setting is: (concentration: 1mM) 0.963 ± 0.04; (concentration: 2mM) 0.952 ± 0.024; (concentration: 4mM) 0.927 ± 0.011; (concentration: 6mM) 0.954 ± 0.023; (concentration: 8mM) 0.895 ± 0.019; (concentration: 10mM) 0.9 ± 0.049.
Regarding UniProt Q9ULI0|Q9ULI0-2, the NP40-soluble protein abundance turned out to be 1.69 ± 0.34 (concentration: 1mM); 1.83 ± 0.46 (concentration: 2mM); 1.86 ± 0.57 (concentration: 4mM); 1.86 ± 0.44 (concentration: 6mM); 1.75 ± 0.44 (concentration: 8mM); 1.72 ± 0.48 (concentration: 10mM).
For the target TMED3 (UniProt Q9Y3Q3), the NP40-soluble protein abundance amounted to 1.08 ± 0.12 (concentration: 1mM); 1.07 ± 0.12 (concentration: 2mM); 1.06 ± 0.086 (concentration: 4mM); 1.04 ± 0.13 (concentration: 6mM); 1.06 ± 0.057 (concentration: 8mM); 1.04 ± 0.088 (concentration: 10mM).
With TRPV2 (UniProt Q9Y5S1), the NP40-soluble protein abundance runs as follows: (concentration: 1mM) 1.02 ± 0.076; (concentration: 2mM) 1.02 ± 0.073; (concentration: 4mM) 0.999 ± 0.03; (concentration: 6mM) 0.955 ± 0.0051; (concentration: 8mM) 0.965 ± 0.048; (concentration: 10mM) 0.976 ± 0.023.
Regarding UniProt Q9UL15|Q9UL15-2, the NP40-soluble protein abundance is, setting by setting: (concentration: 1mM) 0.964 ± 0.032; (concentration: 2mM) 0.988 ± 0.024; (concentration: 4mM) 0.976 ± 0.035; (concentration: 6mM) 0.993 ± 0.018; (concentration: 8mM) 0.971 ± 0.01; (concentration: 10mM) 0.979 ± 0.029.
As for UniProt Q9UPN7, the NP40-soluble protein abundance was 0.945 ± 0.014 (concentration: 1mM); 0.941 ± 0.046 (concentration: 2mM); 0.941 ± 0.029 (concentration: 4mM); 0.917 ± 0.041 (concentration: 6mM); 0.924 ± 0.018 (concentration: 8mM); 0.93 ± 0.037 (concentration: 10mM).
For the target UniProt Q9UPN4-2|Q9UPN4-3|I3L2J8|Q9UPN4, the NP40-soluble protein abundance was found to be 1.15 ± 0.14 (concentration: 1mM); 1.18 ± 0.14 (concentration: 2mM); 1.35 ± 0.12 (concentration: 4mM); 1.45 ± 0.21 (concentration: 6mM); 1.47 ± 0.26 (concentration: 8mM); 1.7 ± 0.26 (concentration: 10mM).
For the target DBR1 (UniProt Q9UK59), the NP40-soluble protein abundance by setting is: (concentration: 1mM) 1.04 ± 0.066; (concentration: 2mM) 1.03 ± 0.066; (concentration: 4mM) 1.02 ± 0.051; (concentration: 6mM) 0.973 ± 0.11; (concentration: 8mM) 1.03 ± 0.056; (concentration: 10mM) 1.03 ± 0.044.
As to CNOT7 (UniProt Q9UIV1), the NP40-soluble protein abundance (concentration: 1mM) was determined as 1.23 ± 0.044; the NP40-soluble protein abundance (concentration: 2mM) came to 1.22 ± 0.06; the NP40-soluble protein abundance (concentration: 4mM) was found to be 1.29 ± 0.038; the NP40-soluble protein abundance (concentration: 6mM) came out at 1.25 ± 0.037; the NP40-soluble protein abundance (concentration: 8mM) came out at 1.3 ± 0.061; the NP40-soluble protein abundance (concentration: 10mM) is 1.26 ± 0.076.
With MRPS2 (UniProt Q9Y399), the NP40-soluble protein abundance amounted to 1.11 ± 0.13 (concentration: 1mM); 0.951 ± 0.12 (concentration: 2mM); 0.932 ± 0.071 (concentration: 4mM); 0.917 ± 0.17 (concentration: 6mM); 0.944 ± 0.12 (concentration: 8mM); 0.884 ± 0.088 (concentration: 10mM).
With UniProt Q9Y2H0|Q9Y2H0-3|Q9Y2H0-1, the NP40-soluble protein abundance is, setting by setting: (concentration: 1mM) 0.921 ± 0.038; (concentration: 2mM) 0.899 ± 0.068; (concentration: 4mM) 0.922 ± 0.045; (concentration: 6mM) 0.944 ± 0.025; (concentration: 8mM) 0.861 ± 0.093; (concentration: 10mM) 0.85 ± 0.052.
As to ACAD8 (UniProt Q9UKU7), the NP40-soluble protein abundance reads like this: (concentration: 1mM) 1.01 ± 0.049; (concentration: 2mM) 1 ± 0.064; (concentration: 4mM) 0.988 ± 0.033; (concentration: 6mM) 0.961 ± 0.058; (concentration: 8mM) 0.983 ± 0.029; (concentration: 10mM) 0.99 ± 0.038.
